Assay outcomes from PubChem BioAssay.
PP5 primary – inhibitors of human protein phosphatase 5 (PP5); actives 0.18% (n = 320,000); inhibition, % at 6.7 µM; purified PP5c, OMFP substrate fluorescence;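 active = inhibition above the campaign's mean inhibition across all tested compounds plus 3 SD, cut at about 9.5% in these data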;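 note: 0% = DMSO only and 100% = 100 µM cantharidin control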
PP1 counter – PP1-alpha (human) inhibition in PP5 counter-screen; purified PP1alpha, OMFP fluorescence; AID 2235; inhibition, % at 6.7 µM; actives 0.9% (n = 320,000);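 active = inhibition above the mean inhibition of all tested compounds plus 3 SD, computed separately for each screening campaign, cut at about 15% in these data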
Target sequence (P62136 whole entry, looked up): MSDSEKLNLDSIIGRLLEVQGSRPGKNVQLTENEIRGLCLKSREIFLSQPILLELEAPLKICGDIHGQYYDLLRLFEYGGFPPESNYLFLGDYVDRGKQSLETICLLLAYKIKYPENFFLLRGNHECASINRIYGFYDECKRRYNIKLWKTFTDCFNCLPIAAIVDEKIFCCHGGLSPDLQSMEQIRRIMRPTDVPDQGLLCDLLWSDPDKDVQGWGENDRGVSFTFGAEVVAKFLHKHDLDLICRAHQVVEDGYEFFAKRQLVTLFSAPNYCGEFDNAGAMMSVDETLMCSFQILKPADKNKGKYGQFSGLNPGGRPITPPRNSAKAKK
PAFAH1B3 inh – blocks human PAF acetylhydrolase 1B catalytic subunit 3. actives 0.28% (n = 340,000). inhibition, % at 3.39 µM. Q15102. AID 492972. recombinant PAFAH1B3, FP-rhodamine probe, fluorescence polarization;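 active = inhibition above the screen-wide average of all tested compounds plus 3 SD, cut at about 25% in these data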;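 note: 0% = enzyme with DMSO only and 100% = wells lacking PAFAH1B3 protein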
Target sequence (Q15102 whole entry, looked up): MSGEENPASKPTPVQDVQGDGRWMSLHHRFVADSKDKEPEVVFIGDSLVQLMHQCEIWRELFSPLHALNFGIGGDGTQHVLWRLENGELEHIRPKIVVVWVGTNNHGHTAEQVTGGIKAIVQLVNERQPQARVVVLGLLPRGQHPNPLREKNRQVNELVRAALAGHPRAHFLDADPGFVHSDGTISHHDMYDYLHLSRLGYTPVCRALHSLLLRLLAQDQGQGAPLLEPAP
pPAFAH FP inh – inhibitors of human plasma PAF acetylhydrolase (pPAFAH); Q13093; actives 1.5% (n = 330,000); inhibition, % at 3.39 µM; recombinant pPAFAH, FP-rhodamine probe fluorescence polarization; AID 463082;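 active = inhibition above the mean inhibition across the screen plus 3 SD, cut at about 25% in these data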;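 note: inhibitors block binding of the rhodamine activity-based probe so polarization drops; 0% = enzyme with DMSO and 100% = wells lacking pPAFAH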
PAFAH1B2 inh – inhibitors of human PAFAH1B2 | P68402 | recombinant PAFAH1B2, FP-rhodamine activity probe, fluorescence polarization | inhibition, % at 3.39 µM | actives 1.2% (n = 340,000);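 active = inhibition above the mean of all tested compounds plus 3 SD, cut at about 24% in these data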;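 note: 0% = enzyme with DMSO and 100% = wells lacking PAFAH1B2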
PAFAH2 FP inh – inhibitors of human PAFAH2; Q99487; recombinant PAFAH2, FP-rhodamine activity probe, fluorescence polarization; inhibition, % at 3.39 µM; actives 0.99% (n = 340,000); AID 492956;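 active = inhibition above the mean over all tested compounds plus 3 SD, cut at about 30% in these data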;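 note: inhibitors block probe labeling of enzyme so polarization drops; 0% = enzyme with DMSO and 100% = wells lacking PAFAH2 protein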
Numbers without * were called inactive; · = no result shown. An excerpt weighted towards active compounds, which were near 3.4% of everything screened.

SMILES | PP5 primary | PP1 counter | PAFAH1B3 inh | pPAFAH FP inh | PAFAH1B2 inh | PAFAH2 FP inh
N#CCCN(C(=O)COC(=O)CNC(=O)C12CC3CC(CC(C3)C1)C2)c1ccccc1 | -2.0 | -8.2 | 4.6 | 22.3 | 15.8 | 13.2
c1ccc(-c2cc(-c3ccc(N4CCOCC4)cc3)nc3ccccc23)cc1 | 3.0 | 0.6 | 8.8 | 30.1* | -1.0 | 1.9
O=S(=O)(Nc1ccc(Cc2ccncc2)cc1)c1ccc(Cl)c(Cl)c1 | 3.7 | 7.8 | 5.6 | 24.6* | 8.5 | -0.1
Cc1ccc(NC(=S)NNC(=O)c2cccc([N+](=O)[O-])c2)cc1Cl | 2.9 | -2.2 | 2.1 | 20.6 | 25.0* | 19.1
Cc1cccc(-n2c(Cc3cc(=O)[nH]c(=O)[nH]3)nnc2SCC(=O)N2CCc3ccccc32)c1 | 2.5 | -0.5 | -0.4 | 1.0 | 4.6 | -3.1
COc1ccc(CC(=O)c2c(O)cc(O)cc2O)cc1OC | -1.9 | -3.6 | 4.5 | 25.0* | 1.1 | -6.7
CCc1ccc(S(=O)(=O)/N=C2\C=C(NS(=O)(=O)c3ccccc3)C(=O)c3ccccc32)cc1 | · | · | 5.6 | · | 0.3 | 34.1*
Cc1ccc([C@H]2C(C(=O)O)=C[C@@H](C(C)(C)C)N2S(=O)(=O)c2ccc(C)cc2)cc1 | · | · | 0.8 | 2.1 | 24.2* | 4.8
Cc1ccccc1-n1nnnc1SCC(=O)c1c(N)n(C)c(=O)n(C)c1=O | 0.1 | -4.3 | 7.6 | -0.1 | 2.9 | 0.1
CC1CCC(NC(=O)c2cccc(S(=O)(=O)N3CCN(c4ccccc4)CC3)c2)CC1 (stereo not drawn) | 0.3 | -5.1 | 9.3 | 2.5 | 3.2 | 6.5
O=C1CS/C(=C\[N+](=O)[O-])N1c1ccc(OC(F)(F)F)cc1 | -1.1 | 4.2 | 3.5 | 20.2 | 1.4 | -0.2
C#CCOCCOCCOCCNc1nc(N2CCN(C(=O)[C@H](Cc3ccc(O)cc3)n3cc([C@@H](N)C(C)CC)nn3)CC2)nc(N2CCN(C(=O)[C@H](Cc3cc4ccccc4[nH]3)n3cc([C@@H](N)C(C)CC)nn3)CC2)n1 (stereo partly drawn) | 1.0 | 16.6* | -4.8 | 3.3 | 2.0 | 2.6
Cc1ccc(S(=O)(=O)Nc2nc3ccccc3nc2NCc2ccco2)cc1 | 0.8 | 0.3 | 25.7* | 15.4 | 29.5* | 33.9*
CCOc1cc(/C=C(/C#N)c2nc3ccccc3[nH]2)ccc1OCc1ccc(C(=O)O)o1 | 5.3 | 0.9 | 10.9 | 4.6 | 8.4 | -0.8
O=C(NC1CCCc2ccccc21)c1cccc(S(=O)(=O)N2CCN(c3ccccc3)CC2)c1 (stereo not drawn) | 4.6 | 15.4* | -1.9 | -9.8 | -4.0 | -14.3
Cc1ccc(S(=O)(=O)NCCSc2nnc(N)s2)cc1 | 1.1 | 0.2 | -6.8 | -4.8 | 0.2 | -2.8
CCS(=O)(=O)n1nc(-c2ccc(Cl)cc2)nc1SCc1ccccc1 | 4.9 | 6.3 | · | 4.0 | · | ·
O=C1CC2C(CC(OC(=O)c3ccc(-c4ccccc4)cc3)C2CO)O1 (stereo not drawn) | 5.0 | 0.8 | -3.9 | -1.0 | 2.0 | -10.4
CCCC(=O)N1CCN(c2ccc(NC(=O)c3sc4ccccc4c3Cl)cc2)CC1 | 1.4 | 16.4* | -2.2 | 5.0 | 2.0 | 4.5
O=C(O)c1cccc(S(=O)(=O)Nc2ccc(N3CCCCC3)cc2)c1 | · | · | 15.7 | 26.7* | 4.7 | -1.8
Cc1nc(NS(=O)(=O)c2ccccc2)sc1NC(=O)Nc1ccc(Cl)cc1 | 2.7 | -10.5 | 8.1 | 33.7* | 4.4 | 4.6
Oc1ccc(Cc2ccc(Cl)cc2)c(O)c1 | 3.1 | 0.7 | 5.6 | -4.7 | 71.6* | 0.5
Cc1ccc2c(c1)c1c3n2CCCNC3CCC1 (stereo not drawn) | 7.3 | -8.4 | 9.7 | 0.2 | -1.2 | -4.8
CCc1ccc(OCC(=O)N2CC(C(=O)OC)Oc3ccccc32)cc1 (stereo not drawn) | 0.6 | 2.2 | 4.6 | 2.0 | 5.3 | -5.3
CCOc1ccc(NS(=O)(=O)c2ccc(-c3coc(C)n3)cc2)cc1 | 1.0 | -0.9 | 10.4 | 29.5* | 3.2 | 2.7
SMILES | PP5 primary | PP1 counter | PAFAH1B3 inh | pPAFAH FP inh | PAFAH1B2 inh | PAFAH2 FP inh
CNC(=O)COc1ccc(S(=O)(=O)Nc2ccc(C)cc2)cc1 | -1.5 | -1.9 | 9.4 | 21.5 | 5.3 | -3.5
O=C(C[C@@H]1C/C=C\C[C@@H](Cc2ccc(F)cc2)C(=O)OCCNC1=O)N[C@H](CO)Cc1ccccc1 | · | · | 7.1 | 2.7 | 27.1* | 8.5
O=C(COc1ccc(Cl)cc1)NNC(=O)C(=O)N1CCCCC1 | 3.4 | -2.4 | 0.4 | 5.3 | 31.2* | 0.8
O=C(O)c1cc(O)c2c(c1)[C@@H]([C@H]1c3cc(C(=O)O)cc(O)c3C(=O)c3c(O[C@@H]4O[C@H](CO)[C@@H](O)[C@H](O)[C@H]4O)cccc31)c1cccc(O[C@@H]3O[C@H](CO)[C@@H](O)[C@H](O)[C@H]3O)c1C2=O | · | · | · | 95.5* | · | ·
CC(C)c1ccc(S(=O)(=O)/N=C2\C=C(NS(=O)(=O)c3ccccc3)C(=O)c3ccccc32)cc1 | 3.1 | 0.0 | -2.1 | 26.4* | 22.5 | 25.5
O=C(Cc1ccc(-c2ccccc2)cc1)Nc1ccccc1 | 3.5 | -2.5 | 2.5 | -0.8 | 4.4 | 1.0
O=C(COC(=O)C12CC3CC(CC(Cl)(C3)C1)C2)Nc1ccccc1 | · | · | 8.0 | 5.3 | 35.5* | 59.6*
COC(=O)c1ccc(SC2CCCCC2)c([N+](=O)[O-])c1 | 1.8 | -0.1 | 2.8 | 0.9 | 1.8 | 5.0
Cc1ccc(CNC(=O)COc2ccc(S(=O)(=O)N3CCOCC3)cc2)cc1 | -1.0 | -6.2 | 4.2 | 28.4* | 2.5 | -5.1
Cc1ccc(C(=O)C2=C(O)C(=O)N(Cc3cccnc3)C2c2ccc(OC(C)C)cc2)o1 (stereo not drawn) | -0.5 | 19.9* | -0.5 | -2.6 | 2.1 | -2.8
Cc1ccc(S(=O)(=O)N2[C@@H](c3cccc(C)c3)C(C(=O)O)=C[C@H]2C(C)(C)C)cc1 | · | · | -0.4 | 0.9 | 30.9* | 5.5
CC1=C(C#N)C(=O)N(C2CCS(=O)(=O)C2)C(=O)/C1=C\c1ccco1 (stereo not drawn) | 0.9 | 35.2* | · | 92.9* | · | ·
O=c1[nH]c(CSc2nnc(COc3ccccc3)n2-c2ccccc2)nc2ccccc12 | 3.9 | 5.2 | 4.0 | -3.4 | 0.6 | -3.9
COc1ccc(S(=O)(=O)Cc2ccc(C(=O)NCC(OC)OC)o2)cc1 | -0.9 | -5.5 | -0.3 | -3.8 | 6.8 | -6.6
C=C(C)COc1ccc(-c2n[nH]c(C)c2Oc2ccccc2OC)c(O)c1 | 4.2 | 1.0 | 7.9 | 12.6 | 0.8 | 1.1
O=C(NC1CC1)c1cc2cc(Br)ccc2s1 | -1.0 | 2.8 | 1.0 | 1.8 | 5.5 | 5.1
O=C1C(Cl)=C(Nc2ccc(F)cc2)C(=O)N1CCc1ccccc1 | 2.8 | -0.8 | 7.6 | 0.1 | 7.8 | -0.1
C[C@@H]1CC[C@]2(C(=O)O)CC[C@]3(C)C(=CCC4[C@@]5(C)CC[C@H](O)[C@@](C)(C(=O)O)C5CC[C@]43C)C2[C@]1(C)O (stereo partly drawn) | · | · | 1.8 | -1.1 | 3.2 | 5.6
O=C(NCc1ccccn1)C1Nc2ccc(OC(F)(F)F)cc2C2C=CCC12 (stereo not drawn) | 4.5 | -1.4 | 12.5 | 16.6 | 8.0 | 5.1
CN(Cc1nccn1C)C(=O)C1CCC(=O)N(CCc2ccc(Cl)cc2)C1 (stereo not drawn) | 1.9 | -3.2 | 7.8 | 4.7 | 6.7 | 0.7
CCN(C(=O)CSc1nnc(-c2ccc3c(c2)OCO3)o1)C1CCS(=O)(=O)C1 (stereo not drawn) | -0.2 | -2.3 | 7.0 | 3.2 | 31.9* | -1.3
O=C(O)c1ccccc1NC(c1ccccc1)c1ccc(Cl)cc1 (stereo not drawn) | -0.2 | 10.3 | 12.2 | 15.7 | 41.2* | 2.7
O=C(O)c1cccc(S(=O)(=O)Nc2cc(Cl)ccc2Cl)c1 | 0.0 | 0.0 | 8.3 | 6.3 | 24.2* | 1.1
O=[N+]([O-])/C=C/c1cn(Cc2ccc(Cl)cc2)c2ccccc12 | 1.6 | 16.3* | 3.2 | 7.2 | 2.9 | -6.6
Cc1ccc(S(=O)(=O)N2CCOCC2)cc1C(=O)Nc1nc(-c2ccccn2)cs1 | · | · | 7.0 | 6.7 | 5.3 | -3.2
